# Bioassay records (PubChem BioAssay)
# Sampled rows, rich in hits. Any-hit rate of the full collection: about 3.7%.
# Nrf2 activator = qHTS of Nrf2 Activators. Potency, µM (doses to about 46.1 µM), for inactives: at the highest dose activation, usual class: activators. 0.31% of 410,000 active. AID 624171, 2012. AREc32 ARE-luciferase reporter (MCF7-derived line), luminescence, 24 h; also: potency is read from the fitted curve at half-maximal effect; % of control where 0% means no effect; nearly all actives have a fitted effect of over 65% in size
#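 Nrf2 activation is followed as ARE-luciferase induction in the AREc32 line after one day of compound treatment; luminescence is read with Steady-Glo.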
# Nrf2 block = Nrf2 qHTS screen for inhibitors | Potency, µM (highest dose often 46 µM), without a hit: top-dose activity change, negative = inhibition, actives largely listed as inhibitors | A549 ARE-Fluc reporter, luciferase luminescence, 18-24 h | 2.1% of 360,000 active; also: potency is read from the fitted curve at half-maximal effect; % is scaled to controls: 0 for no effect and ±100 for the full control effect; nearly all actives have a fitted effect of over 60% in size
#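 Nrf2 activity is the BugLite luminescence, read 15 min after reagent at room temperature, following CellTiter-Fluor cytotoxicity readout (30 min, 37C). Compound titrations were applied for 18-24 h to 5000 A549 ARE_Fluc cells/well in 5% FBS OPTI-MEM.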
# ClpP mod = qHTS Assay for Activators of ClpP. 1.9% of 340,000 active. AID 651965, 2013. Potency, µM (series often up to 57.5 µM), inactives show at the highest dose activity change, negative = active. purified B. subtilis ClpP, FRET peptide cleavage, 20 min. ATP-dependent Clp protease proteolytic subunit (Bacillus subtilis (strain 168)), P80244; active = well fitted falling curve with a large enough effect; inconclusive = small, poorly fitted or top-dose-only effect; inactive = no such curve, though single readings can be large or run the other way; also: potency is read from the fitted curve at half-maximal effect; the source files actives as falling curves though it sought activators and does not explain the sign; nearly all actives have a fitted effect of over 65% in size
# Target sequence (P80244 whole entry, looked up): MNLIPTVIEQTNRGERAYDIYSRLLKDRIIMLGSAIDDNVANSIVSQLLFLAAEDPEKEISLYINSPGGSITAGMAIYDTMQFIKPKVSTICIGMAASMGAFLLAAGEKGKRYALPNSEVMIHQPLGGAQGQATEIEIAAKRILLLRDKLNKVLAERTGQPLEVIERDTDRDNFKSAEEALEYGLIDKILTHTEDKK
#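 ClpP 10 microg/mL final, pH 8 Tris/KCl buffer with BSA, glycerol, Tween-20; compound pinned in; FRET-FV substrate; RT 20 min; Ex320/Em430; ΔFRET vs ADEP 5.8 microM, DMSO, no enzyme.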
# miR-21 reporter = qHTS Assay for Modulators of miRNAs and/orActivators of miR-21; Potency, µM (titrated, usually from 38.3 µM), inactives show at the highest dose activity change, positive = activation, usual class: activators; 340,000 tested, under 10 active; HeLa miR-21 FLuc reporter, luciferase, 48 h;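 also: % of control where 0% means no effect; miR-21 action dims this reporter so a rising signal means less miR-21 action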
#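 Luminescence from a firefly luciferase reporter carrying a miR-21 binding site downstream, stably expressed under a CMV promoter in HeLa cells that make miR-21 endogenously, reports miRNA modulation after 48 h compound exposure up to approximately 40uM final.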
# p53 reactivation = qHTS assay for re-activators of p53 using a Luc reporter | H1299 p53-A138V BP100-luciferase reporter, luminescence, 24 h | 0.063% of 320,000 active | Potency, µM (highest dose often 92.2 µM), inactives show at the highest dose activity change, positive = activation, most hits filed as activators; also: potency is read from the fitted curve at half-maximal effect; % of control where 0% means no effect; nearly all actives have a fitted effect of over 45% in size
#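 p53-null H1299 cells stably carrying temperature-sensitive p53-A138V and a BP100-luciferase reporter were pinned with compounds (4-point, 1:5 series) and held 24 hrs at 37 deg C. Luminescence was read 10 min after detection reagent.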
# A549 viability = Nrf2 qHTS screen for inhibitors: counterscreen for cytotoxicity | A549 ARE-Fluc cells, CellTiter-Fluor viability, 18-24 h | Potency, µM (titrated, usually from 46 µM), without a hit: at the highest dose activity change, negative = cytotoxicity, usual class: inhibitors | 0.16% of 390,000 active | AID 504648, 2011; also: potency is read from the fitted curve at half-maximal effect; % is scaled to controls: 0 for no effect and ±100 for the full control effect
#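 A549 ARE_Fluc cells in 5% FBS OPTI-MEM were exposed to compounds in concentration-response for 18-24 h at 37 deg C. Viability was read by CellTiter-Fluor fluorescence (Ex 405/Em 525) after 30 min, before the luciferase read.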
# Starred values were filed as active, the others as inactive; ? = inconclusive; . = not tested or not shown. Unless noted, calls follow the shape of the dose curve; as a rule, active = well fitted curve in the direction sought with a large enough effect; inconclusive = small, poorly fitted or top-dose-only effect, or another doubt; inactive = no such curve, though single readings can be large; an effect the other way counts as inactive or inconclusive.
SMILES,Nrf2 activator,Nrf2 block,ClpP mod,miR-21 reporter,p53 reactivation,A549 viability
COc1ccc2[nH]c(=O)c(CN(CCO)C(=O)NCc3ccccc3)cc2c1,-1%,3%,25µM*,-6%,.,-7%
O=S(=O)(c1ccccc1)N1CCN(c2nc(C3CC3)nc3ccccc23)CC1,.,-10%,.,.,.,5%
Cc1cc(C)n(CCc2nc3c4ccccc4nc(N4CCN(c5ccc(F)cc5)CC4)n3n2)n1,0%,-16%,0%,-4%,.,-2%
COc1ccc(NC(=O)c2cc3ccccc3oc2=O)c(OC)c1,15%,?,-1%,-40%,25%,1%
c1ccc(-c2cc3c(-n4cccc4)ncnc3o2)cc1,3.2µM*,16%,28µM*,-26%,18%,-3%
CCc1cc2c(cc3c(=O)n(CC(=O)N4CCN(c5cccc(C)c5C)CC4)nc(CC)n32)s1,0%,-2%,-4%,1%,.,2%
Cc1cccc(Cn2cc(C(=O)Nc3ccc(F)c(C(F)(F)F)c3)ccc2=O)c1,4%,.,-1%,?,.,-13%
CC(C)Cn1c(N)c(C(=O)CSc2nc3ncc(Cl)cc3[nH]2)c(=O)n(C)c1=O,4%,12µM*,-5%,.,-3%,?
CCc1cccc(C)c1NC(=O)CCS(=O)(=O)c1cc(Br)cc2c1N(C(=O)C1CC1)CC2,1%,12%,-1%,2%,.,-1%
CCc1c(C#N)c(SCCC(=O)Nc2ccc(F)cc2)nc2c1C(=O)CC(C)(C)C2,0%,18µM*,-1%,30%,-1%,?
Cc1ccc(S(=O)(=O)NCCc2nnc3ccc(SCC(=O)Nc4c(C)cc(C)cc4C)nn23)cc1,1%,6%,-7%,-2%,.,1%
CCN(CC(=O)Nc1c(F)cccc1F)C(=O)c1cccc(S(=O)(=O)N2CCCc3ccccc32)c1,0%,26µM*,-3%,.,.,?
CN1C(=O)Cc2cc([S+](=O)([O-])N3CCN([S+](=O)([O-])c4c(F)cccc4F)CC3)ccc21,.,15%,.,.,.,-8%
O=[N+]([O-])c1cc(C=Nc2ccc3ccccc3c2)ccc1Br,24%,11%,28µM*,-28%,16%,9%
Cc1ccc(NS(=O)(=O)c2cccc(C(=O)NC3CCN(Cc4ccccc4)CC3)c2)c(C)c1,0%,21µM*,2%,.,.,?
CC(C)(C)c1ccc(OCC(O)CSc2ncn[nH]2)cc1 (stereo not given),-1%,15µM*,-4%,27%,-7%,0%
CCOC(=O)N1CCN(S(=O)(=O)c2ccc(C(=O)NNc3nc4c(C)cc(C)cc4s3)cc2)CC1,3%,?,-2%,16%,?,-13%
COCC(=O)N/N=C/c1c(C)[nH]n(-c2ccccc2)c1=O,2%,15µM*,.,2%,-9%,?
CCCn1c(N)c(C(=O)CSc2nc3ncc(Cl)cc3[nH]2)c(=O)n(C)c1=O,0%,4%,0%,.,6%,2%
CCCn1nc(NC(=O)c2cccs2)c2cc3cc(C)ccc3nc21,2%,16µM*,.,-8%,8%,-16%
COc1ccccc1N1CCN(C(=O)c2oc3ccccc3c2NC(=O)C(C)Oc2ccccc2)CC1 (stereo not given),0%,6%,-14%,0%,.,10%
CN(Cc1cccc(F)c1)C(=O)c1ccc(S(=O)(=O)N2CCCCCC2)cc1,4%,23µM*,.,.,-3%,-16%
CN1CCCCc2c1nc1ccccc1c2N (tested in a mixture with another compound),2%,20%,-15%,-13%,-1%,-2%
CCOc1cc(C(=S)N2CCOCC2)ccc1OC(=O)/C=C/c1ccc(OC)c(OC)c1,1%,4%,25µM*,3%,-8%,0%
COCCNC(=O)CSc1nc2cc3c(cc2c(=O)n1Cc1ccc(C(=O)NCCc2ccc(OC)c(OC)c2)cc1)OCO3,-1%,.,-4%,4%,.,6%
